Inconclusive results are not listed. Active and inactive are the calls of the source. Calls come from the whole dose curve; as a rule, active = well fitted curve in the direction sought with a large enough effect (not every such curve was filed as active); inconclusive = small, poorly fitted or top-dose-only effect, or effect the other way, or another doubt; inactive = no such curve, though single readings can be large or run the other way.
Assay: Cell viability assay for measurement of the protective activity of small molecules against cell death caused by Zika virus infection in human neural progenitor cells (hNPCs)
Settings: hNPC ZIKV-induced death protection, ATP luminescence, 72 h; series mostly up to 46.1 µM
Method in brief: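 Luminescent ATP content after 72 h ZIKV infection (2 FFU/cell) of hNPCs, compounds added 1 h before virus. Protection expressed as percent inhibition of the infection-induced drop in cell viability.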

Row | SMILES | outcome
1 | COc1ccc2nc(NC(=O)Nc3ccccc3)sc2c1 | inactive
2 | CN(C)c1ccc2cc(C(=O)N[C@@H](CCCN=C(N)CCl)C(=O)NCc3ccccc3)ccc2c1 | inactive
3 | NC1CCC(Nc2nc(Nc3ccc(C(=O)N4CCCCC4)cc3)c3ncn(-c4cccc(F)c4)c3n2)CC1 (stereo not drawn) | inactive
4 | CCCC(=O)OC[C@@H](OC(=O)CCC)[C@@H](OC(=O)CCC)[C@H](Cn1c2nc(=O)[nH]c(=O)c-2nc2cc(C)c(C)cc21)OC(=O)CCC | inactive
5 | CC(=Cc1ccccc1)C=C1SC(=S)N(CC(=O)O)C1=O | inactive
6 | Nc1cc(C(F)(F)F)ccc1S | inactive
7 | Cc1cccc(/C=C/c2ccccc2)n1 | inactive
8 | COc1cccc2c1C(=O)c1c(O)c3c(c(O)c1C2=O)C[C@@](O)(C(=O)CO)C[C@@H]3O[C@H]1C[C@H](N)[C@H](O[C@@H]2CCCCO2)[C@H](C)O1 | inactive
9 | O=C(O)Cc1ccc(-c2ccccc2)cc1 | inactive
10 | CC1(C)OC2=C(C(=O)c3ccccc3C2=O)[C@H](NCc2ccccc2)[C@H]1O | inactive
11 | Cc1ccc(O)c(-n2nc3ccccc3n2)c1 | inactive
12 | C[C@@H]1CCN(C(=O)CC#N)C[C@H]1N(C)c1ncnc2[nH]ccc12 | inactive
13 | Nc1ncnc2c1ncn2[C@@H]1O[C@@H](CO)[C@H](O)[C@H]1O | inactive
14 | CC1(C)Cc2c(sc(NC(=S)NC(=O)c3ccccc3)c2C(=O)O)CO1 | inactive
15 | O=C(Nc1ccc([N+](=O)[O-])cc1Cl)c1cc(Cl)ccc1O | inactive
16 | Nc1ccc2c(c1)CN1C(=O)c3ccccc3C1=N2 | inactive
17 | O[C@@H](COc1cccc2ncccc12)CN1CCN(C2c3ccccc3[C@@H]3[C@H](c4ccccc42)C3(F)F)CC1 (stereo partly drawn) | inactive

Row | SMILES | outcome
18 | C/C(=N\O)c1ccc(OCC(=O)N2CCCCC2)cc1 | inactive
19 | CC(O)=C(C#N)C(=O)Nc1ccc(C(F)(F)F)cc1 | inactive
20 | C=C1C(=O)[C@@]23C(CC[C@@H]1[C@H]2O)[C@@]12CO[C@]3(O)[C@@H](O)[C@@H]1C(C)(C)CC[C@@H]2O (stereo partly drawn) | inactive
21 | COc1ccc(/C=C/C(=O)Nc2ccccc2C(=O)O)cc1OC | inactive
22 | O=C(O)[C@@H](c1ccc(OCc2ccc3ccccc3n2)cc1)C1CCCC1 | inactive
23 | CC[C@@]1(O)C[C@H](O[C@H]2C[C@H](N(C)C)[C@H](O[C@H]3C[C@H](O)[C@H](O[C@H]4CCC(=O)[C@H](C)O4)[C@H](C)O3)[C@H](C)O2)c2c(cc3c(c2O)C(=O)c2c(O)cccc2C3=O)[C@@H]1C(=O)OC | inactive
24 | COc1ccnc2c1CCCCC2S(=O)c1nc2ccccc2[nH]1 (stereo not drawn) | inactive
25 | CC(C(=O)O)c1ccc(C(=O)c2ccccc2)s1 (stereo not drawn) | inactive
26 | CNC(=O)c1ccccc1Sc1ccc2c(/C=C/c3ccccn3)n[nH]c2c1 | inactive
27 | CC(C(=O)O)c1ccc(-c2ccccc2)c(F)c1 (stereo not drawn) | inactive
28 | CCC(C)SSc1ncc[nH]1 (stereo not drawn) | inactive
29 | O=C(O)CCC(=O)c1ccc(-c2ccccc2)cc1 | inactive
30 | O=C(Nc1ccc(C(=O)O)c(O)c1)c1ccccc1 | inactive
31 | O=S(=O)(O)c1ccc2nc(-c3ccccc3)[nH]c2c1 | inactive
32 | COc1ccc(NC(=O)/C=C/c2ccc(Cl)cc2)cc1 | inactive
33 | CS(=O)(=O)c1ccc(-c2cn3ccccc3n2)cc1 | inactive
